Laboratory results published in ChEMBL document CHEMBL1157539, “Thousands of chemical starting points for antimalarial lead identification” (Nature, 2010).

System: Plasmodium falciparum
Experiment: GSK_TCMDC: Inhibition of Plasmodium falciparum 3D7 in whole red blood cells, using parasite LDH activity as an index of growth. Test compounds present at 2uM
Type: functional

Row | SMILES | Inhibition [%]
1 | Cc1c(Cl)cccc1N=C(S)NN=Cc1ccccn1 | 99
2 | Cc1c(C(=O)N2CCc3cc4nccc(N5CCN6CCC[C@H]6C5)c4cc32)cnn1-c1ccc(C#N)cc1.Cl | 90
3 | CC(C)c1cn2c3c(cc(C(=O)N[C@@H](Cc4ccccc4)[C@H](O)CNC4CCOCC4)cc13)N(C)S(=O)(=O)CC2.O=CO | 98
4 | Cc1nn(CC(C)C)c2sc(C(=O)Nc3nc(-c4ccccn4)cs3)cc12 | 96
5 | Cc1nc(N)nc(N)c1CCCOc1cccc(Cl)c1 | 96
6 | COc1ccc(C(=O)C2CCN(CCCCNC(=O)c3ccc(NC(=O)c4cc(Cl)cc(Cl)c4)cc3)CC2)cc1 | 100
7 | O=C(Nc1ccc(OC2CCN(Cc3ccc(F)cc3)CC2)c(Cl)c1)c1ccoc1.O=C(O)C(F)(F)F | 89
8 | CS(=O)(=O)CCNc1nccc(N2CCc3ncnc(Nc4ccc(OCc5cccc(F)c5)c(Cl)c4)c3C2)n1 | 100
9 | Cc1ccc(C)c(Cn2c(N3CCC(C(=O)NCc4cccs4)CC3)nc3ccccc32)c1 | 89
10 | O=C(/C=C/c1ccc(Cl)c(Cl)c1)N1CCC(CCN2CCC(c3c[nH]c4ccccc34)CC2)CC1 | 100
11 | Br.CCc1c(CCNCCCCCCNCCc2ccc([N+](=O)[O-])cc2)ccc(O)c1O | 94
12 | O=C(Nc1ccccc1)c1ccc(-c2cc3ccncc3cc2OC2CCNCC2)s1 | 100
13 | C[C@@H]([C@@H](CCCc1ccc(Cl)cc1)C(=O)N[C@H](C(=O)Nc1cccnc1)C(C)(C)C)N(O)C=O | 100
14 | O=C(Nc1ccc(C(=O)Oc2ccc3ccccc3c2)cc1)N[C@@H](Cc1ccc(O)cc1)C(=O)NC1CCN(Cc2ccc(O)cc2)C1.O=C(O)C(F)(F)F (stereo not given in full) | 86
15 | CCNc1cc(C(=O)N[C@@H](Cc2ccccc2)[C@H](O)CNCc2cc(C#N)ccc2OC)cc(N2CCCC2=O)c1.O=C(O)C(F)(F)F | 85
16 | Cl.Oc1ccc(Cc2cc(Oc3c(I)cc(CCc4ncc[nH]4)cc3I)ccc2O)cc1 | 100
17 | CC(C)[C@H](NC(=O)c1ccc(O)c(-c2ccc(Cl)c(Cl)c2)c1)C(=O)NCCN(C)C | 92
18 | COc1ccc(N2CCc3c(-c4cccc5cnccc45)cc(C)nc32)c(C)c1 | 96
19 | CC(=O)Nc1sc(C)c(C)c1CN1CCc2ccccc2C1 | 93
20 | CC(C)Cn1c(Sc2ccc(C#N)c([N+](=O)[O-])c2)nnc1-c1ccccc1 | 83

Row | SMILES | Inhibition [%]
21 | Cc1noc(-c2ccc(NC[C@@H](C)NC[C@H](O)c3cccc(Cl)c3)cc2)n1 | 97
22 | CCN(CC)CCN(Cc1ccc(-c2ccc(C(F)(F)F)cc2)cc1)C(=O)Cn1c(CCc2cccc(C#N)c2)nc(=O)c2ccccc21.O=C(O)C(O)C(O)C(=O)O | 100
23 | COc1ccc(C(=O)Nc2nonc2-c2ccc(OC)c(OC)c2)cc1Cl | 97
24 | CCc1nc2c(cnn2CC)c(NC2CCOCC2)c1CNC(=O)N1CCOCC1 | 98
25 | COc1nc2c(N3CCN(CCNCc4ccc5c(n4)NC(=O)CO5)CC3)ccnc2cc1F.Cl | 100
26 | CCN(CC)CCN(Cc1ccc(-c2ccc(C(F)(F)F)cc2)cc1)C(=O)Cn1c(CCc2ccc(F)c(C#N)c2)nc(=O)c2ccccc21.O=C(O)C(O)C(O)C(=O)O | 98
27 | COc1ccc(NC(=O)CCNc2cc(C)nc(Nc3ccccc3)n2)cc1.O=C(O)C(F)(F)F | 92
28 | NS(=O)(=O)c1ccc(CNC(=O)c2cnc3c(O)cccc3c2Nc2cccc(NC(=O)c3ccc(Cl)c(Cl)c3)c2)cc1.O=C(O)C(F)(F)F | 97
29 | Cc1c(CN2CCCCC2)cccc1OCCCNc1nc(NCCc2ccc(O)cc2)nc(N2CCNCC2)n1.O=C(O)C(F)(F)F | 100
30 | O=C(Nc1cccc(F)c1)c1ccc(C(=O)NC2CCN(CC3CCCCC3)CC2)cc1.O=C(O)C(F)(F)F | 96
31 | N#Cc1cccc(NC(=O)c2ccc(S(=O)(=O)NCC3CCCN3CC3CCCCC3)cc2)c1.O=C(O)C(F)(F)F (stereo not given) | 88
32 | CN(C)CCNCc1ccc(-c2ccc3c(Nc4ccc(F)cc4Cl)ccnc3c2)o1 | 100
33 | CN(C)CC(O)COc1ccc(Nc2ncc([N+](=O)[O-])c(Nc3ccccc3O)n2)cc1.O=C(O)C(F)(F)F (stereo not given) | 100
34 | Br.CC1(C)NC(N)=NC(=N)N1OCCCOc1cc(Cl)cc(Cl)c1 | 95
35 | CC(C)CCn1c(Sc2ccc(C#N)c([N+](=O)[O-])c2)nnc1-c1ccc(Cl)cc1 | 90
36 | CC1CCCCC1N(C)C1CCN(CCCNC(=O)C=Cc2cccc(C(F)(F)F)c2)CC1 (stereo not given) | 100
37 | CCOc1cc(C(=O)NCC2CCN(CC3CCCCC3)CC2)ccc1-c1nc2cc(Cl)ccc2[nH]1 | 98
38 | CN1CCN(c2ccnc3ccc(NC(=O)Nc4ccc5c(c4)CCCC5=O)cc23)CC1 | 100
39 | COc1ccc(CCNCCCCCNCCCc2ccc(Cl)cc2)cc1OC.Cl | 100
40 | COc1cc(NC(=O)c2ccc3c(=O)n(Cc4ccccc4)c(=S)[nH]c3c2)cc(OC)c1OC | 94
